Compounds with a hit are over-represented: about 6.2% of the library has one in this group of screens.
ATXN2 expr inh – Primary qHTS for Inhibitors of ATXN expression; HEK-293 ATXN2-luciferase reporter, luminescence, 24 h; Potency, µM (doses to about 57 µM), inactives show top-dose activity change, negative = inhibition, hits mostly inhibitors; 360,000 tested, 0.72% active; AID 1745845, 2022; further: on the % scale 0 is the no-effect control and ±100 the full control effect; nearly all actives have a fitted effect of over 55% in size
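qHTS (up to 57 uM final) was run with 24 h compound exposure of reporter cells at 37 °C. Each well was multiplexed: SteadyGlo luminescence measured ATXN2-luciferase expression after a fluorogenic Gly-Phe-AFC viability readout (25 uM final).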
S2 tox – Viability Counterscreen for Primary qHTS for Inhibitors of ATXN expression; S2 cells (HEK-293 line with an ATXN2-luciferase reporter) viability, CellTiter-Fluor protease fluorescence, 24 h; Potency, µM (highest dose often 56.7 µM), actives largely listed as cytotoxic; 400,000 tested, 0.49% active; AID 651635, 2014; further: nearly all actives have a fitted effect of over 40% in size
KB-V1 MDR tox – qHTS assay for MDR1-selective chemotherapeutics: Primary screen using the drug-selected MDR subline cells KB-V1 | KB-V1 MDR cells viability, CellTiter-Glo, 72 h | 400,000 tested, 3.4% active | AID 1347076, 2019 | Potency, µM (titrated, usually from 46.1 µM), most hits filed as cytotoxic; further: on the % scale 0 is the no-effect control and ±100 the full control effect; nearly all actives have a fitted effect of over 60% in size
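KB-V1, DMEM (no phenol red) + 10% FBS; cpd pin-transferred, titration series; 72 h, 37 degrees C; CellTiter-Glo, luminescence. Data normalized, curve-fit.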
HT1080 IDH1KD tx – qHTS for induction of synthetic lethality in tumor cells producing 2HG: qHTS for the HT-1080-IDH1KD cell line; HT-1080 IDH1 knockdown viability, ATP luminescence, 48 h; Potency, µM (doses to about 46.1 µM), for the others: at the top dose activity, negative = toxicity, most hits filed as cytotoxic; 360,000 tested, 2% active;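 further: 0% = DMSO wells and -100% = cell-free medium wells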
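Assay cells: HT-1080 with IDH1 knockdown, 750 per well, RPMI/5% FBS. Exposure: 48 h at 37 °C following 2 h pre-incubation. Read: CellTiter-Glo luminescence; fitted concentration-response, curve class assigned.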
HT1080NT lethal – qHTS for induction of synthetic lethality in tumor cells producing 2HG: qHTS for the HT-1080-NT fibrosarcoma cell line; 360,000 tested, 1.6% active; AID 686970, 2013; Potency, µM (top dose mostly 46.1 µM), for the others: at the highest dose activity, negative = less viability, usual class: cytotoxic; HT-1080-NT fibrosarcoma viability, CellTiter-Glo ATP luminescence, 48 h;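 further: NT is the 2HG producing partner of a matched IDH1 knockdown line; 0% = DMSO-treated cells and -100% = media-only wells without cells; nearly all actives have a fitted effect of over 55% in size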
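Viability of the 2HG-overproducing fibrosarcoma line after 48 hours of compound exposure at 37 degrees C was determined by luminescence with CellTiter-Glo, and concentration-effect curves were then fitted and categorized.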
KB-3-1 tox – qHTS assay for MDR1-selective chemotherapeutics: Primary screen using the parental adenocarcinoma cell KB-3-1; Potency, µM (highest dose often 46.1 µM), usual class: cytotoxic; KB-3-1 viability, CellTiter-Glo ATP luminescence, 72 h; 400,000 tested, 1.4% active; further: on the % scale 0 is the no-effect control and ±100 the full control effect; nearly all actives have a fitted effect of over 60% in size
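Viability of parental KB-3-1 cells, measured by CellTiter-Glo luminescence, followed a 72 h incubation at 37 °C with pinned compounds in phenol-red-free DMEM containing 10% FBS.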
An asterisk follows results filed as active; i = inactive; u = inconclusive; x = not tested or not shown; ! = not active in a repeat. The call rests on the fitted dose curve; in most records, active means well fitted curve in the direction sought with a large enough effect; inconclusive means small, poorly fitted or top-dose-only effect, or another doubt; inactive means no such curve, though single readings can be large; an effect the other way counts as inactive or inconclusive. Potency means the concentration at half of the fitted maximal effect.

SMILES	ATXN2 expr inh	S2 tox	KB-V1 MDR tox	HT1080 IDH1KD tx	HT1080NT lethal	KB-3-1 tox
Cc1ccc(S(=O)(=O)CCC(=O)NCCN2C(=O)S/C(=C\c3ccccc3)C2=O)cc1	47%	u	12µM*	-12%	-8%	i
CCCCCNC(=O)C(c1ccc(C#N)cc1)n1c(=O)c(-c2ccco2)nc2ccccc21 (stereo not given)	x	x	i	-8%	-10%	i
CCc1nc(SCC(=O)Nc2cc(C)ccc2OC)c2c(C)c(C)sc2n1	0%	i	u	-4%	-7%	u
Cc1onc(-c2ccccc2)c1C(=O)Nc1nc2c(s1)CCCC2	17%	i	u	-17%	-12%	u
CC(=O)N1N=C(c2ccc(Cl)cc2)CC1c1ccc([N+](=O)[O-])cc1 (stereo not given)	4%	i	i	6%	1%	i
O=C(N/N=C/c1ccccc1O)c1cccc2ccccc12	x	i	u	9.2µM*	u	i
CC(O)(COc1ccccc1)c1ccc2c(c1)CN(Cc1ccc3nsnc3c1)CCO2 (stereo not given)	x	i	x	x	x	x
Cc1cc(C)nc(/N=C(\N)Nc2ccc(-c3ccccc3)cc2)n1	u	i	16µM*	16µM*	16µM*	16µM*
COc1ccc(NC(=O)CN2CCN(Cc3ccccc3Cl)S2(=O)=O)cc1Cl	u	i	u	x	x	i
CN1CCN(C(c2ccc(Cl)cc2)c2cc(Cl)c3cccnc3c2O)CC1 (stereo not given)	u	u	u	23µM*	u	u
O=C(/C=C1\NC2(CCCC2)Cc2ccccc21)C(=O)N/N=C/c1ccccc1O	u	u	u	u	23µM*	u
Cc1cccnc1Sc1c([N+](=O)[O-])ncn1C	5%	i	i	u	0%	i
Cc1ccc(S(=O)(=O)N(C)CCCC(=O)Nc2ccc(C)cc2C)cc1	-4%	i	21µM*	4%	-2%	i
CCC(c1nnnn1-c1ccc2c(c1)OCCO2)N1CCN(c2ccccc2)CC1 (stereo not given)	-17%	i	i	-8%	1%	u
COc1ccccc1C(CNC(=O)c1ccc(OCc2c(C)noc2C)cc1)N1CCCC1 (stereo not given)	-14%	i	u	-2%	-8%	u
COc1ccc(S(=O)(=O)n2nc(-c3ccco3)nc2NCc2ccc(C(C)C)cc2)cc1	24%	u	i	x	x	i
COC(=O)[C@@]1(Cc2ccc(OC)cc2)[C@H]2c3cc(C(=O)N(C)C)n(C[C@H](O)CO)c3C[C@H]2CN1C(=O)c1ccccc1	5%	i	i	12%	20%	i
S=C(NCCCN(Cc1ccc(Cl)cc1)c1ccc(Br)cn1)NCc1ccc2nc[nH]c2c1	x	x	i	x	x	i
CCOC(=O)Cn1c(=O)n(C2CCCCC2)c2nc(-c3ccc(CC)cc3)nc(C(N)=O)c21	11%	i	i	x	x	8.2µM*
CN1CCN(N)CC1	-4%	i	x	x	x	x
O=C(OC(c1ccccc1)c1nccc2ccccc12)c1cc([N+](=O)[O-])cc([N+](=O)[O-])c1 (stereo not given)	2%	u	8.2µM*	-14%	-10%	i
CCOC(=O)C(=Cc1ccc(OCc2ccc([N+](=O)[O-])cc2)c(OC)c1)C(=O)OCC	u	22µM*	21µM*	u	21µM*	u
CC(C)(C)OC(=O)NCCCCCNC(=O)c1nc[nH]c1C(=O)NCc1ccc(CNC(=O)OC(C)(C)C)cc1	20µM*	16µM*	u	u	-25%	u
Cc1ccc(OCC(=O)N(C)CC(=O)Nc2ccc(F)cc2)c([N+](=O)[O-])n1	1%	i	i	2%	6%	i
CC(C)c1ccccc1NC(=O)CCc1nc2ccccc2s1	6%	i	18µM*	-2%	0%	i
SMILES	ATXN2 expr inh	S2 tox	KB-V1 MDR tox	HT1080 IDH1KD tx	HT1080NT lethal	KB-3-1 tox
CCOC(=O)[C@H](CCc1ccccc1)N[C@H]1CCc2ccccc2N(CC(=O)O)C1=O	24µM*!	35µM*!	i	-1%	19%	i
COCCCNC(=O)c1cc2c(=O)n(C)c3ccccc3c2n1C	-9%	i	16µM*	-27%	-17%	10µM*
Cc1ccc(C(=O)C(C)OC(=O)c2cc3cc([N+](=O)[O-])ccc3oc2=O)cc1 (stereo not given)	-29%	u	i	11µM*	-15%	i
COc1ccc(C)cc1N(C(=O)c1ccccc1)c1nc2ccccc2s1	-4%	i	i	-10%	-11%	i
COc1cc2c(cc1OC)C(C1C(=O)CCCC1=O)N(C(=O)CCl)CC2 (stereo not given)	x	i	i	0%	3%	i
C(=N\Nc1ccc2ccccc2n1)/c1ccc2c(c1)OCCO2	u	u	18µM*	-8%	-8%	i
CC(=O)Nc1ccc(Oc2sc(C(=O)c3ccccc3)c(N)c2C#N)cc1	-2%	i	i	16µM*	u	i
Cn1c(=O)c2c(-c3ccc(Br)cc3)n(CCc3ccccc3)cc2n(C)c1=O	u	u	i	x	x	i
COc1ccccc1C(=O)NC1(C(F)(F)F)C(=O)Nc2c1c(=O)[nH]c(=O)n2-c1ccccc1 (stereo not given)	-6%	i	i	x	x	i
NCC(O)COCCC12CC3CC(CC(C3)C1)C2 (stereo not given)	-6%	i	i	-14%	-12%	i
CC(=O)c1ccc(NC(=O)Nc2nnc(N3CCCC(C)C3)s2)cc1 (stereo not given)	4%	i	i	x	x	i
CS(=O)(=O)N1N=C(c2ccccc2)CC1c1ccc2c(c1)OCO2 (stereo not given)	56%	i	i	-1%	2%	i
Cc1ccccc1C(=O)Nc1nc2c(s1)CC(C(C)(C)C)CC2 (stereo not given)	11%	i	i	x	x	i
CCCCCCCCN1[C@@H](CC(=O)OC)c2cc(F)ccc2S1(=O)=O	-8%	i	u	-3%	7%	i
